Experimental findings from article PMC4336329 (PLoS ONE, 2015) are described below.

The campaign covered roughly 310,000 compounds. About 14,000 (4.5%) showed an effect of 50% or more. Effects have a minus sign here. Shown is part of a subset that was picked to be rich in strong results.
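Note: peak tail current of the secondary pulse compared with the same well before compound.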

The target of the assay is human ether-à-go-go-related gene (hERG) potassium channel (human, UniProt Q12809). In words: primary screen, population patch clamp on CHO cells stably expressing hERG; higher = less effect of the substance.
human ether-à-go-go-related gene (hERG) potassium channel, sequence (Q12809 whole entry, looked up): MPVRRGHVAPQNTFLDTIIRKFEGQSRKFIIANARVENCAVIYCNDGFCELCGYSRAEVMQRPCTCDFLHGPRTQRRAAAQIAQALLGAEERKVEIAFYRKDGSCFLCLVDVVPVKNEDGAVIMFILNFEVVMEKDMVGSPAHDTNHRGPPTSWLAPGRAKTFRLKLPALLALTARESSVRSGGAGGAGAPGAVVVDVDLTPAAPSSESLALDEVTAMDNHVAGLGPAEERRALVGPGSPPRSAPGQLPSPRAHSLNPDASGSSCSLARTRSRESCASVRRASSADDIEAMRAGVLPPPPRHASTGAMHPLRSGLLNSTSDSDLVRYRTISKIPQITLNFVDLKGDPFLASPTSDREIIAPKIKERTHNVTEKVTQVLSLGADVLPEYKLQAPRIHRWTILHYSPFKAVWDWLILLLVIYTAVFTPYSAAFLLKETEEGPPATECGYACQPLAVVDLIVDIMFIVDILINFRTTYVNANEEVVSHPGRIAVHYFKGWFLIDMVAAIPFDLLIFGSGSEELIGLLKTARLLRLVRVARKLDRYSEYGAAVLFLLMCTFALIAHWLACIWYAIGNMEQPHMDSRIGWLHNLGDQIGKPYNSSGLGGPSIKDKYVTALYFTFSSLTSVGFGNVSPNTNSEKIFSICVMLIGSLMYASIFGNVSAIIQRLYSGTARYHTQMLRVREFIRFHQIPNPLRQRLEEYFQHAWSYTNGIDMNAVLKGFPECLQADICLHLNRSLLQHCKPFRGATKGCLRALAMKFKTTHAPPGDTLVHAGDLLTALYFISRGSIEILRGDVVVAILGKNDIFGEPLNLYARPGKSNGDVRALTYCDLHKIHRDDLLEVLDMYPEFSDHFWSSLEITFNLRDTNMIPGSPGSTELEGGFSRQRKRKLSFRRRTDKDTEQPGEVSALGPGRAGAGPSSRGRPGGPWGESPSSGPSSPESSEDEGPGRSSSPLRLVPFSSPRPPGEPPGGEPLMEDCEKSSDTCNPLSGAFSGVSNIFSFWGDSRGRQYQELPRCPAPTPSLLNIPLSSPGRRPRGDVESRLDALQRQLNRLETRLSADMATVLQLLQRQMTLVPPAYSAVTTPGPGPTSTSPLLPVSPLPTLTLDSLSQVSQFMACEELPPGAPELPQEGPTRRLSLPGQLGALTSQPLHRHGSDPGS
As to `COc1ccc(C2C3=C(CC(C)(C)CC3=O)N(CC(=O)O)C3=C2C(=O)CC(C)(C)C3)cc1OC`, the “hERG current change (%, negative = inhibition) at 10uM” value was 2.83%.

For the molecule `COc1ccc2ccccc2c1-c1sc(Nc2ccccc2)n[n+]1-c1ccc(F)cc1.[Cl-]`, the “hERG current change (%, negative = inhibition) at 10uM” value was -57.4%.

On to `COc1ccc(-c2sc(Nc3ccccc3)n[n+]2C)c(C)c1C.[Cl-]`, for which the “hERG current change (%, negative = inhibition) at 10uM” value is given as -1.19%.

In the case of `COc1ccc(/C=N\NC(=O)c2ccccc2F)cc1COc1ccc(F)cc1F`, the “hERG current change (%, negative = inhibition) at 10uM” value was 11.7%.

Regarding `COCCNC(=O)/C(C#N)=C/c1c(N2CCN(c3ccccc3)CC2)nc2c(C)cccn2c1=O`, the “hERG current change (%, negative = inhibition) at 10uM” value is 5.92%.

With `CCOC(=O)C(C(=O)OCC)C(=O)c1cc(OC)c(OC)c(OC)c1`, the “hERG current change (%, negative = inhibition) at 10uM” value is reported as -16.4%.

For the molecule `Cc1ccc(CN(C)CC(=O)NC(C)c2ccccc2)cc1` (stereo not shown), the “hERG current change (%, negative = inhibition) at 10uM” value came out at -16%.

Take `CCc1cc2c(Sc3nc4ccccc4s3)ncnc2s1`: the “hERG current change (%, negative = inhibition) at 10uM” value is given as 16.9%.

Consider `O=c1c2ccccc2nc2n1C(CSCc1ccc(Cl)cc1Cl)CS2` (stereo not shown), for which the “hERG current change (%, negative = inhibition) at 10uM” value worked out at -21.8%.

In the case of `COc1ccc(Nc2c(C)cccc2C)cc1`, the “hERG current change (%, negative = inhibition) at 10uM” value is 17.7%.

For the molecule `Cc1cc([N+](=O)[O-])nn1CCCC(=O)NCc1ccc(F)cc1`, the “hERG current change (%, negative = inhibition) at 10uM” value is recorded as -0.962%.

In the case of `COc1ccc(NC(=O)CCN2CCN(C/C=C/c3ccccc3)CC2)cc1`, the “hERG current change (%, negative = inhibition) at 10uM” value was -77.3%.

`Cc1ccc(Cn2c(C(C)Nc3nc(-c4ccc(Cl)c([N+](=O)[O-])c4)cs3)nc3cc(C(F)(F)F)ccc32)cc1` (stereo not shown): the “hERG current change (%, negative = inhibition) at 10uM” value is on record as 5.46%.

Consider `O=C(c1ccc([N+](=O)[O-])cc1)N1CCN=C1SCc1ccccc1`, for which the “hERG current change (%, negative = inhibition) at 10uM” value is -72.2%.

With `N=C1c2ccccc2CN1c1ncccn1`, the “hERG current change (%, negative = inhibition) at 10uM” value came to -10.6%.

With `CN1CCN(C(=O)CSc2ccc(C(F)(F)F)cc2[N+](=O)[O-])CC1`, the “hERG current change (%, negative = inhibition) at 10uM” value is listed as -10.2%.

On to `N#Cc1ccc(CN2CCN(C(=O)Cn3nc(C(N)=O)c4ccccc4c3=O)CC2)cc1`, for which the “hERG current change (%, negative = inhibition) at 10uM” value was -70%.

For `CSc1ccc(CN2CCC(Oc3ccc(C(=O)N4CCCC4)cc3)CC2)cc1`, the “hERG current change (%, negative = inhibition) at 10uM” value was -71.1%.

For `O=C(c1ccccc1)N1CCN(C(=O)c2cc3nc(-c4ccccc4)cc(C(F)(F)F)n3n2)CC1`, the “hERG current change (%, negative = inhibition) at 10uM” value is reported as -51.1%.

Regarding `Cc1cccnc1NC(=S)NCc1ccco1`, the “hERG current change (%, negative = inhibition) at 10uM” value turned out to be -2.97%.

For the molecule `CCOC(=O)N1CCC(N2Cc3cccc(C(=O)Nc4cccc(F)c4)c3C2=O)CC1`, the “hERG current change (%, negative = inhibition) at 10uM” value was -72.1%.

With `COc1cccc(CN2CCNC(=O)C2CC(=O)NCCCn2ccnc2)c1` (stereo not shown), the “hERG current change (%, negative = inhibition) at 10uM” value was 37.2%.

For the molecule `O=C(O)CCCC(=O)NCc1ccccn1`, the “hERG current change (%, negative = inhibition) at 10uM” value is reported as 11.1%.

As to `CCN1C(=O)C2C(c3ccc(O)c(OC)c3)NC(C)(C(=O)OC)C2C1=O` (stereo not shown), the “hERG current change (%, negative = inhibition) at 10uM” value is reported as 12.1%.

`NN/C(=C\[N+](=O)[O-])Nc1ccc(Cl)cc1`: the “hERG current change (%, negative = inhibition) at 10uM” value is on record as 13.6%.

For the molecule `CN(C)/C=C/C(=O)c1ncc(C(F)(F)F)cc1Cl`, the “hERG current change (%, negative = inhibition) at 10uM” value is listed as 8.95%.

As to `CC1CCN(C(=O)C2CCCN(S(=O)(=O)c3cccc4nsnc34)C2)CC1` (stereo not shown), the “hERG current change (%, negative = inhibition) at 10uM” value amounted to -27.8%.

Regarding `CC(=O)Nc1ccccc1-c1nn[nH]n1`, the “hERG current change (%, negative = inhibition) at 10uM” value was 0.73%.

On to `COCCNC(=O)c1cc2c(s1)-c1ccc(Cl)cc1SC2`, for which the “hERG current change (%, negative = inhibition) at 10uM” value is -5%.

`O=C(Nc1cccc(F)c1)C1CCN(C(=O)Cc2ccccc2)CC1`: the “hERG current change (%, negative = inhibition) at 10uM” value is -7.55%.

As to `Cc1sc2ncnc(NCCN3CCOCC3)c2c1C.O=C(O)C(=O)O`, the “hERG current change (%, negative = inhibition) at 10uM” value was -22.4%.

On to `O=C(N/N=C/c1ccc(OC(F)F)cc1OC(F)F)c1cccc(S(=O)(=O)N2CCOCC2)c1`, for which the “hERG current change (%, negative = inhibition) at 10uM” value is -33.1%.

In the case of `O=c1c(Cl)c(N2CCN(S(=O)(=O)c3ccc(F)cc3)CC2)cnn1-c1cccc(Cl)c1`, the “hERG current change (%, negative = inhibition) at 10uM” value is -29.4%.

Turning to `CN(C)S(=O)(=O)N1CCN(C(=O)N2CCCCCC2)CC1`, the “hERG current change (%, negative = inhibition) at 10uM” value stood at -12.2%.

Turning to `O=C(Nc1ccccc1)c1ccncc1`, the “hERG current change (%, negative = inhibition) at 10uM” value is recorded as 1.31%.

As to `COc1cc(OC)c2ccc(=O)oc2c1C(CCN1CCCC1)c1ccc2c(c1)OCO2` (stereo not shown), the “hERG current change (%, negative = inhibition) at 10uM” value is given as -56.7%.

On to `CSc1ccc(C(=O)C2CCCN(C)C2)cc1` (stereo not shown), for which the “hERG current change (%, negative = inhibition) at 10uM” value was found to be -23.1%.

As to `O=C(NCc1ccc(F)cc1)C(c1ccc(F)cc1)N(C(=O)c1csnn1)C1CC1` (stereo not shown), the “hERG current change (%, negative = inhibition) at 10uM” value is recorded as 9.3%.

For the molecule `O=C(COc1ccc(F)cc1)N(Cc1ccco1)C1CCS(=O)(=O)C1` (stereo not shown), the “hERG current change (%, negative = inhibition) at 10uM” value was -28.4%.

With `Cc1ccc(S(=O)(=O)Nc2ccc(C(=O)NCc3ccccn3)cc2)cc1`, the “hERG current change (%, negative = inhibition) at 10uM” value is -7.17%.

`COc1ccccc1NCc1ccc([N+](=O)[O-])s1`: the “hERG current change (%, negative = inhibition) at 10uM” value is listed as -47.7%.

Regarding `Cc1cc(C(=O)N/N=C/c2ccc([N+](=O)[O-])o2)c(C)o1`, the “hERG current change (%, negative = inhibition) at 10uM” value is given as -7.72%.

`CSc1cccc(CN2CCC(Oc3cccc(C(=O)N4CCCC4)c3)CC2)c1`: the “hERG current change (%, negative = inhibition) at 10uM” value is given as -44.4%.

In the case of `CC(C)C1=C2OC(N)=C(C#N)C(C#N)=C2C(C)CC1` (stereo not shown), the “hERG current change (%, negative = inhibition) at 10uM” value is 9.98%.

With `O=C(CCc1nnc2ccc(NCc3ccccc3Cl)nn12)NC1CCCCC1`, the “hERG current change (%, negative = inhibition) at 10uM” value is -7.98%.

With `COCCCn1c(=NC(C)=O)c(C#N)cc2c(=O)n3cccc(C)c3nc21`, the “hERG current change (%, negative = inhibition) at 10uM” value is recorded as -49.7%.

In the case of `CNC(=O)c1ccsc1NC(=O)CCS(=O)(=O)c1ccc(Cl)cc1`, the “hERG current change (%, negative = inhibition) at 10uM” value was -18.1%.

As for `c1cnc(N2CCN(Cc3c[nH]c4ccccc34)CC2)nc1`, the “hERG current change (%, negative = inhibition) at 10uM” value is -36%.

As to `Clc1ccc(OCCCCN2CCCCC2)cc1.O=C(O)C(=O)O`, the “hERG current change (%, negative = inhibition) at 10uM” value is given as -65.5%.

`COc1ccc(C(=O)C2CCN(C(=S)NCC3CCCO3)CC2)cc1` (stereo not shown): the “hERG current change (%, negative = inhibition) at 10uM” value is recorded as -7.23%.

`Cc1cc(OC(C)C(=O)N/N=C/CC(C)c2ccccc2)ccc1Cl` (stereo not shown): the “hERG current change (%, negative = inhibition) at 10uM” value turned out to be 16.1%.

As to `CCN1C(=O)/C(=C2/C=Cc3cc(C)ccc3N2CC)N(C)C1=S`, the “hERG current change (%, negative = inhibition) at 10uM” value is given as -54.8%.

As for `CCN(CC)c1ccc(NC(=O)CSc2ccsc2[N+](=O)[O-])c(C)c1`, the “hERG current change (%, negative = inhibition) at 10uM” value is reported as 5.74%.

For the molecule `COc1ccc(CCNC(=O)C(C)n2nc(C)c3c(C)n(-c4ccc(C)cc4)nc3c2=O)c(OC)c1` (stereo not shown), the “hERG current change (%, negative = inhibition) at 10uM” value is on record as -58.6%.

Turning to `CC(C)Oc1cccc(C(=O)C2CCCN(Cc3cnn(C(C)C)c3)C2)c1` (stereo not shown), the “hERG current change (%, negative = inhibition) at 10uM” value is listed as -36.3%.

As to `CN(c1ccc(OCC(=O)OCC(=O)Nc2ccc(F)cc2)cc1)S(=O)(=O)c1ccc(Cl)cc1`, the “hERG current change (%, negative = inhibition) at 10uM” value is reported as -59.2%.

On to `CC/C(O)=C1\C(=O)CCCC1=NCCc1c(C)[nH]c2ccc(C)cc12`, for which the “hERG current change (%, negative = inhibition) at 10uM” value is -14%.

`COc1ccc(/C=C/C2=NN(C)C(=O)CC2)cc1`: the “hERG current change (%, negative = inhibition) at 10uM” value is 13.4%.
